Measured values: ChEMBL document CHEMBL3988442, “University of Dundee, Small-Polar-MMV Screening Library” (2021)
Screen size: about 48,000 compounds; about 13,000 (27%) showed an effect of 50% or more. The list shows a part of the results.

tested on: Wolbachia pipientis; assay: Anti-Wolbachia Cell-Based Screen; type: functional; design: scale not given: in the data most compounds retested in dose-response had high values; conditions: 5 µM

SMILES	Percent Effect
Cc1nccn1CCC1CCN(c2ncccn2)CC1	-9.43%
COCCOc1ccc(NC(=O)C2CC(=O)N(CC3CC3)C2)cn1 (configuration not stated)	88.01%
c1coc(-c2nc(CNC3CCC4(CCNCC4)CC3)no2)c1	99.09%
NCc1cnn(-c2ccccc2C(=O)NCCCn2ccnc2)c1	-6.38%
CCN(C(=O)COC)C(c1cccnc1)c1cc(C)cc(C)c1 (configuration not stated)	20.72%
COC(=O)C(C)N1CCCc2cc(OC)ccc2C1 (configuration not stated)	-9.406%
CSc1cccc(CC(=O)N[C@@H]2CCNC[C@H]2O)c1	-1.267%
Cc1ccc(C(CNCc2cccnc2)N2CCOCC2)s1 (configuration not stated)	5.338%
Cc1nc(C(C)NC(=O)COc2ccc(F)cc2)n[nH]1 (configuration not stated)	-12.19%
CCN1N=C(C(=O)N2CCCC(c3noc(C)n3)C2)CCC1=O (configuration not stated)	-1.234%
CCN(CC1CCCO1)C(=O)Nc1cc(C(=O)OC)ccc1F (configuration not stated)	-7.432%
COCC(=O)NCCc1nc(N(C)C)ncc1-c1ccncc1	144%
NC(=O)c1cc(C2CCCN(Cc3ccc4c(c3)OCCO4)C2)n[nH]1 (configuration not stated)	95.83%
Cc1nc(CN2C(=O)C[C@H]3[C@H]2CCN3C2CCOCC2)cs1.O=C(O)C(F)(F)F	-10.54%
CC1CCN(Cc2ccc(CNC(=O)c3ccn(C)c(=O)c3)cc2)CC1	110.1%
CCc1n[nH]c(C2CN(C(=O)c3ccc(NC4CC4)nc3)CCO2)n1 (configuration not stated)	134.6%
CC(=O)N1C[C@H](NC(=O)c2csc(C(C)C)c2)[C@@H](C(C)C)C1	-7.601%
Cc1nn(C)cc1-c1ccnc(N(C)Cc2cnn(C)c2)n1	-26.11%
Cc1cc(C)c(CNC(=O)N2CCNC(=O)C2)c(=O)[nH]1	-6.191%
Cc1cc(N(C)C)nc(N2CCn3c(nnc3C3CC3)C2)n1	-9.903%
CC(C)c1nc(C2CCCN(C(=O)Cc3cccnc3)C2)no1 (configuration not stated)	-1.83%
CC(C)S(=O)(=O)c1nnc(CCNC(=O)OC(C)(C)C)o1	16.12%
Cn1ccc(NC(=O)NC2CCCN(c3ccccc3Cl)C2=O)n1 (configuration not stated)	10.36%
CCCC(C)NC(=O)CCN1C(=O)CCc2cc(F)ccc21 (configuration not stated)	-15.19%

SMILES	Percent Effect
CS(=O)(=O)c1nnc(NC(=O)CCc2cccs2)[nH]1	5.426%
O=C(c1cnn2c1OCCC2)N1CCN(C/C=C/c2ccccc2)CC1	8.023%
O=C(CCOc1cccc(Cl)c1)N1CCN(c2cnccn2)CC1	103.8%
Cc1n[nH]c(C2CN(C(=O)c3scnc3C)CCO2)n1 (configuration not stated)	-53.57%
Cc1ccc(C(=O)N2CCCC(c3[nH]ncc3S(C)(=O)=O)C2)s1 (configuration not stated)	93.28%
COC(=O)C1CCN(C(=O)NCC(C)Cc2cccs2)CC1 (configuration not stated)	-16.38%
CC(C)Nc1nc2c(s1)C(=O)CN(CC1CC1)C2	101.7%
Cc1ccc(CN2CC[C@@H]3OCCN(S(C)(=O)=O)[C@H]3CC2)s1.O=C(O)C(F)(F)F	114.1%
Cc1nnc(CN2CCC3(CCC(=O)N([C@H]4CC[C@H](O)CC4)C3)CC2)o1	5.383%
COCCN(CC1CCCN(C2Cc3ccccc3C2)C1)C(=O)CSC (configuration not stated)	-15.09%
COc1ccccc1C(C)(C)NCc1ccco1	-0.6951%
COCc1cccc(NC(C(N)=O)c2ccc(Br)cc2)c1 (configuration not stated)	31.5%
CN(C)C(=O)Cc1ccccc1NCc1nc(Cc2ccccc2)no1	16.45%
Cc1cnn(C2CCCN(C(=O)c3ccc(C(N)=O)cn3)C2)c1 (configuration not stated)	85.91%
O=C(N[C@@H]1CCNC[C@H]1O)c1cc(F)cc(Cl)c1	0.509%
CC(=O)Nc1nc(-c2ccc(F)cc2)c[nH]1	8.711%
O=C(NC1CCC1)[C@@H]1C[C@@H]2CCN(CCc3ccccc3)C[C@H]2O1.O=C(O)C(F)(F)F	2.186%
Cc1nccn1-c1cc(CNC(=O)c2ccnc(N(C)C)c2)ccn1	25.84%
O=C(Nc1ccc(F)cc1)C1CNCCN1C(=O)CCc1cccnc1 (configuration not stated)	-3.468%
COc1c(CNC2CCN(c3ncccn3)CC2)c(C)nn1C	109.2%
Cc1noc(C)c1-c1cccc(CC2CCN(C(=O)CCC(=O)O)C2)n1 (configuration not stated)	2.064%
O=C(CCc1ccco1)NCC1CCCN1c1cccnn1 (configuration not stated)	2.662%
O=C(c1cnc(NCCC2CCCO2)c(Cl)c1)N1CCOCC1 (configuration not stated)	-6.598%
CSc1ncccc1C(=O)N1C[C@H]2CC[C@@H]1CN(c1cnccn1)C2	-13.27%

SMILES	Percent Effect
COC(=O)[C@@H]1CN(C(=O)Nc2ccccc2)CCN1C(C)=O	-6.785%
Fc1cccc(N2CCc3ncnc(N4CCOCC4)c3CC2)c1	24.23%
Cc1nccn1CCCNC(=O)C1CCCCN1Cc1ccncc1 (configuration not stated)	-5.862%
Cc1nc(COc2ccc(OCC(N)=O)cc2)oc1C	23.22%
O=C(Nc1ccccc1)C1CN(CC2CC2)CC12CCOCC2.O=C(O)C(F)(F)F (configuration not stated)	-9.303%
O=C(c1cncc(F)c1)N1CCC(c2ncc[nH]2)CC1	103.6%
Cc1ncoc1C(=O)N1C[C@@H]2COC[C@]2(c2nnc(C3CC3)o2)C1	19.81%
Cc1ccc2c(c1)N(C(=O)c1nccnc1N)CC(C)O2 (configuration not stated)	-0.6709%
CC(C)Cn1nc2ccc(S(=O)(=O)N3CCC(C)CC3)cn2c1=O	132.8%
Cc1cccc(C2CCCCCN2Cc2cn(C)nc2C)c1 (configuration not stated)	99.27%
CC(=O)N1CCN(C(=O)NCCCN(C)S(C)(=O)=O)CC1	-13.58%
Cc1n[nH]c(CCC(=O)N2CCOC(Cc3ccccc3)C2)c1C (configuration not stated)	0.4396%
CCc1ccc(CC)c(NCC(=O)N2CCCC(NC(C)=O)C2)c1 (configuration not stated)	8.422%
Cn1cc(NC(=O)N2CCC(CN3CCCC3)CC2)ccc1=O	-5.518%
O=C(c1cc[nH]n1)N1CCCC1c1cncc(CN2CCOCC2)n1 (configuration not stated)	91.81%
COC[C@@H]1CCC[C@]12CN(S(=O)(=O)c1cccs1)CCO2	-10.75%
Clc1cc(NCc2ncc[nH]2)nc2[nH]ccc12	61.99%
COc1cccc(N2CCN(Cc3cccc(CCN)c3)CC2=O)c1	112.7%
CCn1c(CN(C)CC(F)(F)F)nc2c(F)cccc21	-13.63%
CC(c1ccc(F)c(F)c1)N1CCN(Cc2nccn2C)CC1 (configuration not stated)	-0.152%
CCC(C)(NCC(=O)N(c1ccccc1)C(C)C)c1nc(C)cs1 (configuration not stated)	-6.604%
CNc1cc2c(nn1)CCN(C(=O)c1cc(F)cc(F)c1)C2	8.008%
O=C(NCCNc1ccc(C(F)(F)F)cn1)c1ccc(Br)cc1F	1.294%
CCCc1cc(NCc2ccc(CO)cc2)n2nccc2n1	-5.904%
